{"source": "PubChem BioAssay (Tox21)", "note": "Results filed as inconclusive are left out. A number with no mark means an inactive call. Calls come from the whole dose curve; as a rule, active = well fitted cell-killing curve with a large enough effect in the repeat runs; inconclusive = weak or mixed curves, or effect the other way; inactive = flat fitted curve, though single readings scatter. % is set by controls: 0 for no effect and ±100 for the full control effect.", "data": [{"assay": "qHTS assay to identify small molecule antagonists of the estrogen related receptor signaling pathway with the pleiotropic PPARgamma coactivator (PGC) cell viability counter screen (AID 1224822;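 note: viability read after 17.5 h compound exposure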)", "settings": "ERR/PGC reporter cell line viability counter screen; series mostly up to 46.1 µM; viability change, negative = cytotoxic: at the top concentration", "excerpt": "National Center for Advancing Translational Sciences [NCATS]\nNIH Chemical Genomics Center [NCGC]\nU.S. Environmental Protection Agency [EPA]\nNational Institutes of Environmental Health Sciences [NIEHS]\nNational Toxicology Program [NTP]\nU.S. Food and Drug Administration [FDA]\nEstrogen related receptors (ERRs), the first orphan nuclear receptors discovered, play an important role in the control of cellular energy metabolism. ERRs are required for high-energy production in response to the environmental challenges. The pleiotropic PPARgamma coactivator (PGC) is a major partner of ERR and a key regulator in energy homeostasis. Together they have been implicated in the etiology of metabolic disorders such as Type 2 diabetes and metabolic syndrome. ERR-alpha was also identified as an adverse marker for breast cancer progression; ERR-alpha-positive tumors have a poor prognosis. To screen and to identify environmental compounds that perturb the ERR and PGC/ERR signaling pathways could provide valuable information for potential therapeutic or preventive measures in the treatment of metabolic disease. To differentiate true PGC/ERR antagonists or agonist from cytotoxic substances, the assay is multiplexed with cell viability assay.\nTox21 Assay Protocol Summary:\nThe PGC/ERR cells were dispensed at 2,000 cells/5 ul/well in 1536-well white plates using a Multidrop dispenser. After the assay plates were incubated at a 37 C/5% CO2 incubator for 6 hours, 23 nL of compounds dissolved in DMSO, positive and negative controls or DMSO only was transferred to the assay plate by a pin tool. The plates were incubated at 37 C for 17.5 hours. 1 ul/well of CellTiter-Fluor reagent was added into the assay plates using a Flying Reagent Dispenser. After 30 min incubation at 37 C/5% CO2, the fluorescence intensity in the plates was measured using a ViewLux plate reader.", "units": {"viability change, negative = cytotoxic": "%"}, "values": [{"smiles": "O=C1N(c2ccccc2)c2ccccc2C1(Cc1ccncc1)Cc1ccncc1", "viability change, negative = cytotoxic": 1.13}, {"smiles": "CNCCC(Oc1ccccc1OC)c1ccccc1", "note": "(configuration not stated)", "viability change, negative = cytotoxic": 2.93}, {"smiles": "CCCN(CCC)C(=O)C(CCC(=O)O)NC(=O)c1ccccc1", "note": "(configuration not stated)", "viability change, negative = cytotoxic": 8.4}, {"smiles": "CO[C@@]1(NC(=O)CSCC#N)C(=O)N2C(C(=O)O)=C(CSc3nnnn3C)CS[C@@H]21", "viability change, negative = cytotoxic": 11.9}, {"smiles": "CC1=C(CC(=O)O)c2cc(F)ccc2/C1=C\\c1ccc(S(C)(=O)=O)cc1", "viability change, negative = cytotoxic": -4.64}, {"smiles": "CN(C)CC[C@@H](c1ccc(Cl)cc1)c1ccccn1", "viability change, negative = cytotoxic": 7.85}, {"smiles": "NC1=NCC2c3ccccc3Cc3ccccc3N12", "note": "(configuration not stated)", "viability change, negative = cytotoxic": 0.339}, {"smiles": "Cc1nnc(SCC2=C(C(=O)O)N3C(=O)[C@@H](NC(=O)Cn4cnnn4)[C@H]3SC2)s1", "viability change, negative = cytotoxic": 8.64}, {"smiles": "NC/C=C/C(=O)O", "viability change, negative = cytotoxic": 19}, {"smiles": "CC(=O)Oc1cc(C(C)C)c(OCCN(C)C)cc1C", "viability change, negative = cytotoxic": 10.9}, {"smiles": "COc1ccccc1N1CCN(CCCNc2cc(=O)n(C)c(=O)n2C)CC1", "viability change, negative = cytotoxic": -2.21}, {"smiles": "CC(C)NCC(O)COc1ccc(CCOCC2CC2)cc1", "note": "(configuration not stated)", "viability change, negative = cytotoxic": 5.67}, {"smiles": "O=C(O)CN(CCN(CC(=O)O)CC(=O)O)CCN(CC(=O)O)CC(=O)O", "viability change, negative = cytotoxic": -8.54}, {"smiles": "C[C@]12CCC(=O)C=C1CC[C@@H]1[C@@H]2CC[C@@]2(C)[C@H]1CC[C@]2(O)C(=O)CO", "viability change, negative = cytotoxic": 0.0847}, {"smiles": "CN1CCN(C2=Nc3ccccc3Oc3ccc(Cl)cc32)CC1", "viability change, negative = cytotoxic": -7.54}, {"smiles": "CN1CCC[C@@H]1Cc1c[nH]c2ccc(CCS(=O)(=O)c3ccccc3)cc12", "viability change, negative = cytotoxic": -12.9}, {"smiles": "CCCCNc1cc(C(=O)O)cc(S(N)(=O)=O)c1Oc1ccccc1", "viability change, negative = cytotoxic": 1.07}]}]}
